Assay in all cases: DAPPL (digital affinity profiling via proximity ligation, sequencing); 10 mM Tris-HCl pH 7.5, 50 mM NaCl, 1 mM DTT, 4% glycerol, room temperature, 30 min; GST-TFs on glutathione beads, 16-mer random dsDNA library, 0.1% formaldehyde crosslink after washing; high values mean tight binding
One experiment concerns the target T1, FEV (Homo sapiens, UniProt Q99581 1-238).
T1 sequence: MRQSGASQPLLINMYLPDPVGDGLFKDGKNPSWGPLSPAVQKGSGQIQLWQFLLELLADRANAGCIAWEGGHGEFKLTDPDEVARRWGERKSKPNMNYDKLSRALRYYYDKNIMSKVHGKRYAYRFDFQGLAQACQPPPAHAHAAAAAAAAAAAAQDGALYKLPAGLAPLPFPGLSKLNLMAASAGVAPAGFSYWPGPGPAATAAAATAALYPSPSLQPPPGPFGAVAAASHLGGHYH
As to conditions: protein: recombinant; tags: N-terminal GST; dsDNA, one strand shown. In a few lines:
(§1)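 Human transcription factors were made in yeast as GST fusions, captured on glutathione beads and barcoded with DNA. With a tag-only sample included, the pool was incubated with 200 nmole of a random double-stranded 16-mer DNA library in Tris/NaCl/DTT/glycerol buffer at room temperature for 30 min, then crosslinked with 0.1% formaldehyde after washing, ligated by proximity, amplified and sequenced. For binding signal, each hexamer's read frequency for a factor is divided by its frequency for the tag-only sample.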

The next experiment deals with ETV5 (Homo sapiens, UniProt P41161 1-510). Particulars: protein: recombinant; tags: N-terminal GST; dsDNA, one strand shown. In outline:
as §1

Another experiment addresses HSF1 (Homo sapiens, UniProt Q00613 1-529). Particulars: protein: recombinant; tags: N-terminal GST; chain copies: 3; dsDNA, one strand shown. In outline: as §1
For the next experiment, the target named is T2, SPIC (Homo sapiens, UniProt Q8N5J4 1-248).
T2 sequence: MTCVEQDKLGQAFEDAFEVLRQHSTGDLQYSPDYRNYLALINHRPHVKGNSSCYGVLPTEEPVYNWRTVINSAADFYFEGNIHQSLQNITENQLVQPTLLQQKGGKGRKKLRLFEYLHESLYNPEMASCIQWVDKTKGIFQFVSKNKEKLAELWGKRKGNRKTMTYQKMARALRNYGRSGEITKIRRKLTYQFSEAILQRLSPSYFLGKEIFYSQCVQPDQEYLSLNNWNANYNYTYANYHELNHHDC
Particulars: protein: recombinant; tags: N-terminal GST; dsDNA, one strand shown. In a few lines:
as §1

For another experiment, the target named is ELF4 (Homo sapiens, UniProt Q99607 1-663). Particulars: protein: recombinant; tags: N-terminal GST; dsDNA, one strand shown. In a few lines:
as §1

In a further experiment the target is T3, ELK4 (Homo sapiens, UniProt P28324-2 1-405).
T3 sequence: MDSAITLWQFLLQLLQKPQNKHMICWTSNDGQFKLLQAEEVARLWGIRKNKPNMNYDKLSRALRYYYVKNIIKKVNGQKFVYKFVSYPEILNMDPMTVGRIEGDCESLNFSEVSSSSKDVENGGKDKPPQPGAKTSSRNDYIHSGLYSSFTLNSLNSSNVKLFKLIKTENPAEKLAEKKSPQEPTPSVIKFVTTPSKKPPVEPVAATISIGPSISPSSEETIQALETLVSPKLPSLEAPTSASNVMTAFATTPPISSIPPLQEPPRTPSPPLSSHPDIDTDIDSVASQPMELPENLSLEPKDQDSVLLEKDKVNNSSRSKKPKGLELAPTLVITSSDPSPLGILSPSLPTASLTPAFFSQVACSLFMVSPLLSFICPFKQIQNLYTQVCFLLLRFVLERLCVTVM
As to conditions: protein: recombinant; tags: N-terminal GST; dsDNA, one strand shown. In a few lines: as §1

Another experiment has as its target T4, ETV2 (Homo sapiens, UniProt O00321 1-342).
T4 sequence: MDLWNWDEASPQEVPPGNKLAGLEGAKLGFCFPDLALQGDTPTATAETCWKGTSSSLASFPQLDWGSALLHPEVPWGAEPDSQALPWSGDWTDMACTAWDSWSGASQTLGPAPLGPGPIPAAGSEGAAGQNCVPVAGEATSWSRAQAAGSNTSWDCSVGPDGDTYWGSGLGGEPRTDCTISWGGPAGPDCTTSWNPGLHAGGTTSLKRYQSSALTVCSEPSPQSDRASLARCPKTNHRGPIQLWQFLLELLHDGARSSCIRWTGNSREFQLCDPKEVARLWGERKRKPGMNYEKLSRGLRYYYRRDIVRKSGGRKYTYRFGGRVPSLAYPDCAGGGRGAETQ
Particulars: protein: recombinant; tags: N-terminal GST; dsDNA, one strand shown. In outline:
as §1

For a further experiment, the target named is T5, ELF3 (Homo sapiens, UniProt P78545 1-371).
T5 sequence: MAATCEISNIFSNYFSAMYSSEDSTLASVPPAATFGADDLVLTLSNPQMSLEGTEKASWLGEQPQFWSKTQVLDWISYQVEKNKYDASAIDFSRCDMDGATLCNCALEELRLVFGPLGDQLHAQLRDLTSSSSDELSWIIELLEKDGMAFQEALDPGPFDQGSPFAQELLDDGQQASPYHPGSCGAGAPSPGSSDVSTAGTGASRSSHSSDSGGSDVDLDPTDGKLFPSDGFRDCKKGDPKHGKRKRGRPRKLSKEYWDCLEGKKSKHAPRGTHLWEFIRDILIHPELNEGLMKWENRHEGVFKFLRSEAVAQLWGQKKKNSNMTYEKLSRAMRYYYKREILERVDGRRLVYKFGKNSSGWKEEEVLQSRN
As to conditions: protein: recombinant; tags: N-terminal GST; dsDNA, one strand shown. In outline:
as §1

For the next experiment, the target named is CRX (Homo sapiens, UniProt O43186 1-299). As to conditions: protein: recombinant; tags: N-terminal GST; dsDNA, one strand shown. In outline: as §1
Chain of CRX (O43186 whole entry): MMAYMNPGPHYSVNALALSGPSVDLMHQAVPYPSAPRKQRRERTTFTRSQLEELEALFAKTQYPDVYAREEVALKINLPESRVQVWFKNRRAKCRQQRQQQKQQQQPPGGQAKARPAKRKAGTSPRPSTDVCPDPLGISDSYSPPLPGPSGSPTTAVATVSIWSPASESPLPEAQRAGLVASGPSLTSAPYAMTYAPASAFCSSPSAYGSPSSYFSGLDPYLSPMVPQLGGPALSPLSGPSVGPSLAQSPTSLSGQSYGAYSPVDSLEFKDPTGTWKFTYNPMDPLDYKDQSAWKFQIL
The target of a further experiment is ETV1 (Homo sapiens, UniProt P50549 1-477). Particulars: protein: recombinant; tags: N-terminal GST; dsDNA, one strand shown. In a few lines:
as §1

A further experiment addresses T6, ERF (Homo sapiens, UniProt P50548 1-548).
T6 sequence: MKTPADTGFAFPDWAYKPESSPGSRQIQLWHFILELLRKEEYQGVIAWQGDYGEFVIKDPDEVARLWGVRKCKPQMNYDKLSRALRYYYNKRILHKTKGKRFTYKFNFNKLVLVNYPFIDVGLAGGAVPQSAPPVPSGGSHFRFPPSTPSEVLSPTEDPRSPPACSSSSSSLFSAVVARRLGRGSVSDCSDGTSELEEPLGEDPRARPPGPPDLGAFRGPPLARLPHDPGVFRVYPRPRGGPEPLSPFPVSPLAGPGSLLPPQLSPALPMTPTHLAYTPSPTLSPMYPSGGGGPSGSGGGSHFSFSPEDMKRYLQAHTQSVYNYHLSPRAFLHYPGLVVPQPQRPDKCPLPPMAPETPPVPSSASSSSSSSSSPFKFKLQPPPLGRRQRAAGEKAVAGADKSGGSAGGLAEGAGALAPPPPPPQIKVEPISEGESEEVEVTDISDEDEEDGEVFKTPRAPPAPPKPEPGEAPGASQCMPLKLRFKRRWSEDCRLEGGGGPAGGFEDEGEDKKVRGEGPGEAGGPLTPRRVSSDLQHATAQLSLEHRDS
Particulars: protein: recombinant; tags: N-terminal GST; dsDNA, one strand shown. In a few lines:
as §1

A further experiment deals with T7, ETV3L (Homo sapiens, UniProt Q6ZN32 1-361).
T7 sequence: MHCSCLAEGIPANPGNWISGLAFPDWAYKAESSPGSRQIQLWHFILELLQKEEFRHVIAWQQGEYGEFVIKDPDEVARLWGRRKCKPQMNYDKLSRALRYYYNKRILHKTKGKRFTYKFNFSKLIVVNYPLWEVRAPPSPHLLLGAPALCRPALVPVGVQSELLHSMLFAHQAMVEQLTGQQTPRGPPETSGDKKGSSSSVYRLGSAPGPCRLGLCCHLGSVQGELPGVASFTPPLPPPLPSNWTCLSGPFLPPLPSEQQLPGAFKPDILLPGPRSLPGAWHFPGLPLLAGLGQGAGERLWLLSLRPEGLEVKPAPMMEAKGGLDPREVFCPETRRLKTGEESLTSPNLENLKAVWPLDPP
Particulars: protein: recombinant; tags: N-terminal GST; dsDNA, one strand shown. In outline:
as §1

Another experiment addresses T8, ETS2 (Homo sapiens, UniProt P15036 1-469).
T8 sequence: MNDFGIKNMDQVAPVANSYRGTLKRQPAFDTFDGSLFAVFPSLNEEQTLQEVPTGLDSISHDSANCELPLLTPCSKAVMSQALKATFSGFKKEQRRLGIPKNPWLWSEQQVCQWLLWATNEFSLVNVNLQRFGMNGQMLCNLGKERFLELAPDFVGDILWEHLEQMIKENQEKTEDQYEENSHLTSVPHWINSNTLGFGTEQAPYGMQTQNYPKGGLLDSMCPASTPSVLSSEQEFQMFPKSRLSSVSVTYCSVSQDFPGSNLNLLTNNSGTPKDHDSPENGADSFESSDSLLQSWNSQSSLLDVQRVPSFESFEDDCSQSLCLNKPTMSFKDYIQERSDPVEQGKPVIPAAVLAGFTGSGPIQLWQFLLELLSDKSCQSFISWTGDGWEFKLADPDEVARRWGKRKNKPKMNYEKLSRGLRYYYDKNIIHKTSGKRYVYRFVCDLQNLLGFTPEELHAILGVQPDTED
Particulars: protein: recombinant; tags: N-terminal GST; dsDNA, one strand shown. In outline: as §1

The target in a further experiment is T9, SPDEF (Homo sapiens, UniProt O95238 1-335).
T9 sequence: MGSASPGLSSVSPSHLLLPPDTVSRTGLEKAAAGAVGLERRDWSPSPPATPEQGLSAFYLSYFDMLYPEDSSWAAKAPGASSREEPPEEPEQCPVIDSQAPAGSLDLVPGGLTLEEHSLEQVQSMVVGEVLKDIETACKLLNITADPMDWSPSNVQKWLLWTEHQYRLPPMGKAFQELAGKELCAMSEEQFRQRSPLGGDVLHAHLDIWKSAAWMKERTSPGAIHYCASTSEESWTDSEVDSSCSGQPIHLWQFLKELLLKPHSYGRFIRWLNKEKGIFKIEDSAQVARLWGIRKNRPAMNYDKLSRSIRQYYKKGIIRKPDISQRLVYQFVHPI
Particulars: protein: recombinant; tags: N-terminal GST; dsDNA, one strand shown. In a few lines:
as §1

The next experiment concerns the target T10, ETV7 (Homo sapiens, UniProt Q9Y603 1-341).
T10 sequence: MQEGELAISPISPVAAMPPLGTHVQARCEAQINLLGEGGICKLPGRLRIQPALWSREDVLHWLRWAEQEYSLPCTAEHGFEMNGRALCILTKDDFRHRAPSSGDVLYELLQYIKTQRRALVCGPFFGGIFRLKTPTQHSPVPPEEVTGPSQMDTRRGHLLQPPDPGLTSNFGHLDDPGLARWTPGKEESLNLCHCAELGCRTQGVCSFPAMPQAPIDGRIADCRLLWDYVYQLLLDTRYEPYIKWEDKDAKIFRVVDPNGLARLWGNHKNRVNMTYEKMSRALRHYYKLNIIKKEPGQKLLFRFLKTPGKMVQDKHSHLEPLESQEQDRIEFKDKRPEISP
Particulars: protein: recombinant; tags: N-terminal GST; dsDNA, one strand shown. In outline: as §1

In another experiment the target is T11, ELF5 (Homo sapiens, UniProt Q9UKW6-2 1-255).
T11 sequence: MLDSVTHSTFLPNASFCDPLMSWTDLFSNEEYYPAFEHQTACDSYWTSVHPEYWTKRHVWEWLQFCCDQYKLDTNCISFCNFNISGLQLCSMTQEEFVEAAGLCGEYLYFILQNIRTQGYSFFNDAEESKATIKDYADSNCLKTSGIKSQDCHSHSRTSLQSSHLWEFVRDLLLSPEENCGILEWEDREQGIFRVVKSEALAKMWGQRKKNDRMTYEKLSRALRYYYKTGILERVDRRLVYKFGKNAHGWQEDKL
Particulars: protein: recombinant; tags: N-terminal GST; dsDNA, one strand shown. In outline:
as §1

The next experiment addresses T12, ETV3 (Homo sapiens, UniProt P41162-2 1-143).
T12 sequence: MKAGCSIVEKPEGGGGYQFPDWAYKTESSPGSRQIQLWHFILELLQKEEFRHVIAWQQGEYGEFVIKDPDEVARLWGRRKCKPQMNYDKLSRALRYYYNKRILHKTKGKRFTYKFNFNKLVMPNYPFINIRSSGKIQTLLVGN
As to conditions: protein: recombinant; tags: N-terminal GST; dsDNA, one strand shown. In a few lines:
as §1

The target in a further experiment is ETV6 (Homo sapiens, UniProt P41212 1-452). Particulars: protein: recombinant; tags: N-terminal GST; dsDNA, one strand shown. In outline:
as §1

Chain of ETV5 (P41161 whole entry): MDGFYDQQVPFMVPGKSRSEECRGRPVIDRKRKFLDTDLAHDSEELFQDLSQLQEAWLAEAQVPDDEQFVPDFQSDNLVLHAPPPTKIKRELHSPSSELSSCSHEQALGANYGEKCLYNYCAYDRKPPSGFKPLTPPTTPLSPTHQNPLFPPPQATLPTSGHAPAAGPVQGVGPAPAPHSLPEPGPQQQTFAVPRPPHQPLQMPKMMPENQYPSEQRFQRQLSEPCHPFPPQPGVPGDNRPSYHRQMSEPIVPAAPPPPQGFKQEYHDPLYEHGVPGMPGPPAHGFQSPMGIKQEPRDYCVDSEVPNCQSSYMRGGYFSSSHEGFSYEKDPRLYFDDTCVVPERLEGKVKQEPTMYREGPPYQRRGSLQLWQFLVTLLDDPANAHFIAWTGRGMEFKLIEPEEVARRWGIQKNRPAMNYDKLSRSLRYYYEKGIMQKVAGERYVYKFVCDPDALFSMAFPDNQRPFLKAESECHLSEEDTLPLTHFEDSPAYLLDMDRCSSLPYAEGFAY
Chain of ELF4 (Q99607 whole entry): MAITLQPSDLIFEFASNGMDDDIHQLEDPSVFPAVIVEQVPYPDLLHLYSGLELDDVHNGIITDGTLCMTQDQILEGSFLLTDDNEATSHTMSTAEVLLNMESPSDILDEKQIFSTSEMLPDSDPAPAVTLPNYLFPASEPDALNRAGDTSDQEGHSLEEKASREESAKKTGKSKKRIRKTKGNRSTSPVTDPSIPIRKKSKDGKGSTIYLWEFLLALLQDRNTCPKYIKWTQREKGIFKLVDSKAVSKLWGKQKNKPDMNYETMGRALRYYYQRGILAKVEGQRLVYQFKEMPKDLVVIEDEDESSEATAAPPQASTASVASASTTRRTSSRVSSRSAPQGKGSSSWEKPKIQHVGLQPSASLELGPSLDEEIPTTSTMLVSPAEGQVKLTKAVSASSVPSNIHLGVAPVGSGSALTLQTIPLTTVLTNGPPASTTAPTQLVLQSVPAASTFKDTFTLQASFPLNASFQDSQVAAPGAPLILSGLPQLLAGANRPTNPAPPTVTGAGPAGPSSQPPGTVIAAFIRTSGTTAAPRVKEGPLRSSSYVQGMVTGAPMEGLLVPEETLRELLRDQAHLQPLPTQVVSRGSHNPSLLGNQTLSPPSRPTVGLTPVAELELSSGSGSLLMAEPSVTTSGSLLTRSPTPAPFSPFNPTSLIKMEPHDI
Chain of ETV6 (P41212 whole entry): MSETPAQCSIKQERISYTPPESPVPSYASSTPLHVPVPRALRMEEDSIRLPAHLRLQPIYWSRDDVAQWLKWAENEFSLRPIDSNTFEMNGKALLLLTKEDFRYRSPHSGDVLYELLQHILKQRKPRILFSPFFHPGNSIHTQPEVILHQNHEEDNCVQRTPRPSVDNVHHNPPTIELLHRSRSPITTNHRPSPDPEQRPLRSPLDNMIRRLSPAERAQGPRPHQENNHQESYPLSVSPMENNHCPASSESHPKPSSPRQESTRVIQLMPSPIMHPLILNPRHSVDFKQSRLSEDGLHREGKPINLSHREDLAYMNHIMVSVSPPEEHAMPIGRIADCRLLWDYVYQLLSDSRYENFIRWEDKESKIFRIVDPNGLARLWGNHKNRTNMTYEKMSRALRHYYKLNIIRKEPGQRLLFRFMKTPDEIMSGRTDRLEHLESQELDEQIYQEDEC
Chain of ETV1 (P50549 whole entry): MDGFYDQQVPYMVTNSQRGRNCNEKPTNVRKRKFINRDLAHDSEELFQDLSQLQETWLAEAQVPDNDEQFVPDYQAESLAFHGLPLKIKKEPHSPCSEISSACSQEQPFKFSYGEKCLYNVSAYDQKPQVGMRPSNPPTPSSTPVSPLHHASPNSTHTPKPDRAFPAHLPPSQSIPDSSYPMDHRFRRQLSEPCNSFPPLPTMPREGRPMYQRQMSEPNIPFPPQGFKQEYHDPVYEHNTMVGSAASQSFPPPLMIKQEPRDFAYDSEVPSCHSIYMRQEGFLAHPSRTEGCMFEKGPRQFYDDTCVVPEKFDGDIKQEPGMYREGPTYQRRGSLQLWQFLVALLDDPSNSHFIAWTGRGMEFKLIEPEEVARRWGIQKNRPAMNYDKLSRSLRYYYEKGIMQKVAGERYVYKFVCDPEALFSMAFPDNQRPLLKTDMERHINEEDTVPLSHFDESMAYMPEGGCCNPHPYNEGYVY
Chain of HSF1 (Q00613 whole entry): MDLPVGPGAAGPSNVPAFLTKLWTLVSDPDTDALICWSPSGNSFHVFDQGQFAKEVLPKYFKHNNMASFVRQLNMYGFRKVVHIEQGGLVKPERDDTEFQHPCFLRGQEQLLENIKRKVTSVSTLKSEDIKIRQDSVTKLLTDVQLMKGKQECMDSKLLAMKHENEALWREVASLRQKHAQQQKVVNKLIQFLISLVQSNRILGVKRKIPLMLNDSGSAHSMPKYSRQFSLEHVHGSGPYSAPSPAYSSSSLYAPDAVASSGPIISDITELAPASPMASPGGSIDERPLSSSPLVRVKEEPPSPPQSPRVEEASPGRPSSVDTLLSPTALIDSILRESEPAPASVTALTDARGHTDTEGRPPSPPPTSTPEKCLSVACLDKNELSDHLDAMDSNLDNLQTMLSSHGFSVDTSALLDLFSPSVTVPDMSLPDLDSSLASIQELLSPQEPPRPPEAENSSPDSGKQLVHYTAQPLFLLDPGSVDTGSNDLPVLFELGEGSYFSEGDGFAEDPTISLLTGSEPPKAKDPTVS

On to ATTAAA, for which the binding signal was 1.1 fold enrichment (6-mer frequency, TF over GST control) with FEV; 1.2 fold enrichment (6-mer frequency, TF over GST control) in the experiment with ETV5; 1.97 fold enrichment (6-mer frequency, TF over GST control) in the experiment with HSF1; 1.14 fold enrichment (6-mer frequency, TF over GST control) with SPIC; 1.16 fold enrichment (6-mer frequency, TF over GST control) with ELF4; 1.1 fold enrichment (6-mer frequency, TF over GST control) with ELK4. The binding signal with ETV2 was 1.16 fold enrichment (6-mer frequency, TF over GST control); in the experiment with ELF3, 1.05 fold enrichment (6-mer frequency, TF over GST control); in the experiment with CRX, 2.99 fold enrichment (6-mer frequency, TF over GST control); with ETV1, 1.18 fold enrichment (6-mer frequency, TF over GST control); in the experiment with ERF it was 1.3 fold enrichment (6-mer frequency, TF over GST control); with ETV3L it was 1.24 fold enrichment (6-mer frequency, TF over GST control). The binding signal with ETS2 is 1.12 fold enrichment (6-mer frequency, TF over GST control); with SPDEF, 1.14 fold enrichment (6-mer frequency, TF over GST control); with ETV7, 1.1 fold enrichment (6-mer frequency, TF over GST control); with ELF5, 1.12 fold enrichment (6-mer frequency, TF over GST control); in the experiment with ETV3, 1.12 fold enrichment (6-mer frequency, TF over GST control); with ETV6 it was 1.18 fold enrichment (6-mer frequency, TF over GST control).

The values above are taken from publication PMC7862700, “An all-to-all approach to the identification of sequence-specific readers for epigenetic DNA modifications on cytosine”.
